SMILES strings stand for the structures. Among all 420,000 compounds or so, about 64,000 (15%) were called active. Inconclusive results (about 27%) are left out. Calls follow the shape of the dose curve; as a rule, active = well fitted inhibition curve with a large enough effect; inconclusive = small, poorly fitted or top-dose-only effect; inactive = flat fitted curve, though single readings scatter. Only a sample is shown. A call without a number means that no potency is given here.

The values that follow come from PubChem BioAssay AID686978 (National Center for Advancing Translational Sciences (NCATS), 2013).
Potency is read from the fitted curve at half-maximal effect.

The assay in a line: qHTS for Inhibitors of human tyrosyl-DNA phosphodiesterase 1 (TDP1): qHTS in cells in absence of CPT. Also: nearly all actives have a fitted effect of over 55% in size. The settings on record: DT40 Tdp1-/- hTDP1 cells, no CPT, ATP luminescence, 48 h; activity change, negative = growth inhibition: at 46.2 µM (top of the series). The method in brief: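 Seeded 400 DT40-hTDP1 cells/well (vehicle DMSO, no 20 nM CPT); pinned compounds; ≥48 hr at 37 °C; CellTiter-Glo luminescence as viability measure.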
As for `CC(OC(=O)c1cccc(S(=O)(=O)N2CCOCC2)c1)C(=O)NCC1CCCCC1` (configuration not stated), the Potency result was “inactive”.
As for `Cc1noc(C)c1S(=O)(=O)N(C)C[C@H]1OCCCC[C@@H](C)Oc2ccc(NC(=O)CCCN(C)C)cc2C(=O)N([C@H](C)CO)C[C@@H]1C`, the Potency result is “inactive”.
For `Cc1cc(NC(=O)Cn2nc(C(F)(F)F)c3c2CCCC3)no1`, the Potency entry is “inactive”.
Then `Cc1ccc(NC(=S)NC(=O)c2ccc(-c3ccccc3)cc2)cc1`, with 4.61 µM (active); and `O=C1COc2c1ccc(O)c2O`, with “inactive”; and `O=C1CCN(Cc2ccc([N+](=O)[O-])cc2)CCN1[C@H](CO)Cc1ccccc1`, with “inactive”.
With `NC(N)=N/N=C/c1ccc(Cl)c([N+](=O)[O-])c1`, the Potency was 10.3 µM (active).
Turning to `Cc1ccc(C(=O)NCC(c2cccs2)N(C)C)cc1S(=O)(=O)N1CCOCC1` (configuration not stated), the Potency entry was “inactive”.
As to `O=S(=O)(c1ccccc1)c1nc(-c2ccc(Cl)cc2Cl)oc1N1CCCCC1`, the Potency is 13 µM (active).
Then `CCC(C)CN1CCC(CO)(Cc2ccccc2Cl)CC1` (configuration not stated), with “inactive”; and `CCOc1ccc(N(CC(=O)OC)S(=O)(=O)c2c(C)noc2C)cc1`, with “inactive”.
For the compound `Cc1ccc(C)c(S(=O)(=O)N2CCCOC2CNC(=O)C(=O)NC2CCCCC2)c1` (configuration not stated), the Potency result was “inactive”.
In the case of `COc1ccccc1Cn1c(C)nnc1-c1cnn(C)c1N`, the Potency result was “inactive”.
Then `Cc1cc2ccccc2n1CCC(=O)O`, with “inactive”; and `CC1CC(C)CN(CC(=O)Nc2ccc(S(N)(=O)=O)cc2)C1` (configuration not stated), with “inactive”.
The result for `O=C(Cn1nc(CNc2ccc(Cl)cc2)[n+]2c1CCCCC2)c1ccc(Cl)cc1` reads 23.1 µM (active).
Take `Cc1ccccc1-n1cc(CNC(=O)CC2C(=O)NCCN2C/C=C/c2ccccc2)cn1` (configuration not stated): the Potency result is “inactive”.
The result for `O=C(O)CCC(=O)N(Cc1cccs1)Cc1cccs1` reads “inactive”; that for `CC1(C)CC(=O)C(CC(=O)N2CCC(Cc3ccccc3)CC2)C(=O)C1`, “inactive”.
For the compound `Cc1ccccc1Nc1nc(N)nc(CSc2nnc3ccccn23)n1`, the Potency result was “inactive”.
For the compound `COc1ccccc1Cc1c(-c2ccc(Cl)cc2)nc2c3ccccc3ccn12`, the Potency is 20.6 µM (active).
Turning to `Cc1ccccc1CSCCNC(=O)C1CCN(S(=O)(=O)Cc2ccccc2)CC1`, the Potency result is “inactive”.
In the case of `CCOC(=O)Nc1ccc(NC(=O)OCC)cc1`, the Potency entry was “inactive”.
The result for `CNC(=S)Nc1ccc([N+](=O)[O-])cc1` reads “inactive”; that for `O=C(NC(C(=O)NCCN1CCOCC1)C12CC3CC(CC(C3)C1)C2)C1CCCCC1` (configuration not stated), “inactive”; that for `Cc1c(NC(=O)CSc2nnnn2-c2ccc(C(=O)O)cc2)c(=O)n(-c2ccccc2)n1C`, “inactive”.
On to `COc1ccc(CCNC(=O)CCCCn2c(=O)c3ccccc3n(Cc3ccccc3)c2=O)cc1OC`, for which the Potency was 20.6 µM (active).
With `Cc1ccc(S(=O)(=O)N2CCN(C(=O)c3cc(S(=O)(=O)N4CCOCC4)ccc3F)CC2)cc1`, the Potency entry is “inactive”.
The result for `CCN1CC(CN(C)Cc2nc(-c3ccc(Cl)cc3)no2)CC1=O` (configuration not stated) reads 16.4 µM (active); that for `CCOc1ccc(CCN2C(=O)c3cccnc3C2=O)cc1OCC`, “inactive”; that for `CCc1ccc(S(=O)(=O)c2nnn3c2nc(NCc2ccccc2OC)c2cc(Cl)ccc23)cc1`, “inactive”.
The result for `Cc1oc2c(F)c(F)c(F)c(F)c2c1S(=O)(=O)Nc1cccc(C(F)(F)F)c1` reads 20.6 µM (active).
Consider `COc1ccc(NC(=O)c2cc(-c3ccc(C)cc3)on2)cc1`, for which the Potency result was “inactive”.
Then `CCN(CCCCOC(=O)c1ccc(OC)c(OC)c1)C(C)Cc1ccc(OC)cc1` (configuration not stated), with “inactive”; and `CCC(CC)c1nn2cc(-c3ccccc3)nc2s1`, with “inactive”.
The result for `COc1ccc(-c2cc(C(=O)NC(Cc3c[nH]c4ccccc34)C(=O)O)c(C)o2)cc1OC` (configuration not stated) reads 29.1 µM (active).
For the compound `Cc1cc(NC(=O)Nc2ccccc2)n(-c2ccccc2)n1`, the Potency entry was “inactive”.
Take `COc1cc(COCC(O)CN2CCN(Cc3ccc4c(c3)OCO4)CC2)cc(OC)c1OC` (configuration not stated): the Potency entry is “inactive”.
As to `COc1ccccc1CNC(=O)CCn1c(=O)sc2ccccc21`, the Potency entry was “inactive”.
`CC(=O)c1sc(N2C(=O)c3oc4ccccc4c(=O)c3C2c2ccc(C)cc2)nc1C` (configuration not stated): the Potency entry is “inactive”.
Then `CNC(=O)NC(=O)CSc1nnc(-c2ccc(F)cc2)n1CC1CCCO1` (configuration not stated), with “inactive”; and `Cc1csc(=O)n1CCC(=O)OCC(=O)Nc1ccc(N2CCOCC2)cc1`, with “inactive”.
On to `COCCNC(=O)c1ccc2c(c1)ncn2-c1ccc(C)c(Cl)c1`, for which the Potency was 14.6 µM (active).
The result for `COc1cccc2c1C(=O)c1c(O)c3c(c(O)c1C2=O)CC(O)(C(C)=NNC(=O)c1ccc(Cl)c(Cl)c1)CC3OC1CC(N)C(O)C(C)O1` (configuration not stated) reads 0.164 µM (active); that for `COCCNC(=O)CSc1nc(N)c(NC(=O)c2ccco2)c(=O)[nH]1`, “inactive”; that for `CCc1ccccc1NC(=O)CSc1nnc([C@@H](NC(=O)OC(C)(C)C)C(C)C)o1`, “inactive”.
Regarding `COc1cccc(C(=O)NNC(=O)c2cccc(F)c2)c1`, the Potency entry was “inactive”.
Consider `CC(=O)NC(Cc1c[nH]c2ccccc12)C(=O)O` (configuration not stated), for which the Potency result was “inactive”.
Turning to `CCN(c1ccc2c(c1)OCO2)S(=O)(=O)c1cc(Br)cc2c1N(C(=O)C1CC1)CC2`, the Potency is 25.9 µM (active).
As for `Cc1ccc(S(=O)(=O)N2CCCC2C(=O)NCc2ccco2)cc1` (configuration not stated), the Potency result was “inactive”.
For the compound `CCOC(=O)C1CCN(c2c(Nc3cc(C)cc(C)c3)c(=O)c2=O)CC1`, the Potency is 16.4 µM (active).
As to `Cc1ccc(S(=O)(=O)CCC(=O)OCC(=O)N(C)C2CCS(=O)(=O)C2)cc1` (configuration not stated), the Potency entry was “inactive”.
For the compound `O=C(CSc1ccc([N+](=O)[O-])cn1)Nc1ccc(N2CCOCC2)cc1`, the Potency result was “inactive”.
In the case of `Cc1cc(-c2ccc(S(=O)(=O)N3CCN(c4cccc(C(F)(F)F)c4)CC3)s2)on1`, the Potency result is “inactive”.
For `Cc1ccc(S(=O)(=O)N2CCC(C(=O)N3CCCCCCC3)CC2)cc1`, the Potency is 20.6 µM (active).
The result for `CCOC(=O)[C@H]1CCC[C@@H](NS(=O)(=O)c2ccc(NC(C)=O)cc2)C1` reads “inactive”.
Turning to `Cc1nc([N+](=O)[O-])cn1CC(=O)Nc1ccc2c(c1)OCO2`, the Potency entry was “inactive”.
For the compound `COCCn1c(C)cc(C(=O)CSc2ncnc3sc4c(c23)CCC4)c1C`, the Potency entry was “inactive”.
The result for `O=C(NCc1ccccc1)C1CCN(S(=O)(=O)c2ccc3[nH]c(=O)ccc3c2)CC1` reads “inactive”; that for `O=C(Nc1ccccc1)/C(=C\c1ccco1)NC(=O)c1ccco1`, “inactive”.
As for `CC1(C)CC(CCC(=O)Nc2ccccc2Cl)C(=O)O1` (configuration not stated), the Potency entry is “inactive”.
Then `CCOc1ccccc1N(CC(=O)Nc1ccccc1C(=O)OC)S(C)(=O)=O`, with “inactive”; and `Cc1c(CCC(=O)O)c(=O)oc2cc(OCc3ccc(Br)cc3)ccc12`, with “inactive”.
As for `O=C(COC(=O)Cc1ccccc1F)NNC(=O)c1ccc(Cl)cc1`, the Potency entry is “inactive”.
In the case of `O=C(O)c1ccc(S(=O)(=O)c2ccccc2)s1`, the Potency result is “inactive”.
Consider `CC(=O)Nc1c(-c2ccc(C)cc2)nc2ccc(Cl)cn12`, for which the Potency result is “inactive”.
In the case of `CSCCC(NC(=O)c1ccco1)C(=O)NCCc1ccc(F)cc1` (configuration not stated), the Potency entry was “inactive”.
`COC(=O)c1ccc(/C=N/NC(=O)C(=O)N2CCCCCC2)cc1`: the Potency entry is “inactive”.
Then `COc1cc(OC)c(C(=O)NNC(=O)c2ccccc2-n2cccc2)cc1OC`, with “inactive”; and `Cc1cccc(C(=O)Nc2ccc(S(=O)(=O)N3CCCCC3c3cccnc3)cc2)c1` (configuration not stated), with 18.4 µM (active).
Take `Cc1ccc(NC2=NC(c3ccccc3)n3c(nc(C)cc3=O)N2)cc1` (configuration not stated): the Potency result was “inactive”.
Regarding `CCCCCN(C(=O)NC(=O)Nc1cccc(C)c1C)S(C)(=O)=O`, the Potency entry is “inactive”.
With `CCOC(=O)N1CCN(C(c2ccnc3ccccc23)c2nnnn2-c2c(C)cccc2C)CC1` (configuration not stated), the Potency result is “inactive”.
With `CN1CCCC(OC(=O)COc2ccc(Br)cc2)C1` (configuration not stated), the Potency result is “inactive”.
Take `CC(=O)OCCN(CCCn1c(-c2ccncc2)nc2ccccc21)c1nc(-c2ccc(C)cc2)cs1`: the Potency result is “inactive”.
Then `COCC(C)n1c(C)cc(C(=O)CSc2cc(C)c3ccccc3n2)c1C` (configuration not stated), with 16.4 µM (active); and `COc1ccc(-n2cc(CNC3CCOCC3)c(-c3cccc(F)c3)n2)cc1`, with 20.6 µM (active).
Then `O=C(Nc1ccc2nc(SCC(=O)N3CCCc4ccccc43)sc2c1)c1ccc(F)cc1`, with 2.91 µM (active); and `N/C(=N\OC(=O)CCc1ccccc1)c1ccc(Cl)cc1`, with “inactive”.
For the compound `CCOC(=O)C(CCOc1cccc(CC)c1)C(=O)OCC`, the Potency result was “inactive”.
Take `CC(=O)[C@@]12O[C@@H]1C[C@H]1[C@@H]3CC[C@H]4C[C@@H](O)CC[C@]4(C)[C@H]3CC[C@@]12C`: the Potency entry is “inactive”.
Take `O=C(Nc1cccc2ncccc12)c1ccc(-c2ccc(Cl)cc2Cl)o1`: the Potency was 20.6 µM (active).
The result for `Cc1cccc(N(C(=O)c2csnn2)C(C(=O)NCc2ccccc2)c2ccncc2)c1` (configuration not stated) reads “inactive”; that for `COC(=O)C1=CN(c2c(C)cc(C)cc2C)C(N)=C(C#N)C1c1cccc(F)c1` (configuration not stated), 14.6 µM (active).
Take `CC(C)Nc1nnc(SC(C)C(=O)N(C)C2CCCCC2)s1` (configuration not stated): the Potency entry was “inactive”.
Consider `O=C1CC[C@@H]2CC3(C[C@@H]4CCN1[C@H]24)Nc1cc([N+](=O)[O-])ccc1NC3=NC1CCCCC1` (some centres not stated), for which the Potency entry is “inactive”.
Regarding `CCC(=O)NCc1cc(-c2nn(C)c(=O)c3ccccc23)ccc1OC`, the Potency result is “inactive”.
Turning to `CCN(CC)CCNC(=O)c1ccc(NS(=O)(=O)c2ccc3c(c2)OCCO3)cc1`, the Potency result was “inactive”.
Consider `CN(CCCNC(=O)CN1C(=O)CC(C)(C)S(=O)(=O)c2ccccc21)C1CCCCC1`, for which the Potency result is “inactive”.
As to `COc1cc(Cl)c(C)cc1NC(=O)[C@@H]1CCCN1C(=O)c1cccs1`, the Potency result was “inactive”.
As to `O=C(CN1CCCCC1)Nc1ccccc1Cl`, the Potency entry is “inactive”.
Take `Fc1ccccc1OCCCCn1cncn1`: the Potency result is “inactive”.
Turning to `CCNC(=S)N1CCN(CCN=CC2=C(O)CC(C)(C)CC2=O)CC1`, the Potency result is “inactive”.
The result for `Cc1oc2ncnc(N3CCCCC3)c2c1C(=O)N1CCN(c2cccc(Cl)c2)CC1` reads 16.4 µM (active); that for `C=CCNC(=S)NNc1ncnc2sc3c(c12)CC(C)(C)OC3`, 5.17 µM (active); that for `CC(=O)N1c2ccc(S(=O)(=O)N(C)CC(=O)N(C)Cc3ccccc3)cc2CC1C` (configuration not stated), “inactive”.
`COc1ccc(C(CNC(=O)c2cc3c(s2)CCCC3)N2CCOCC2)cc1` (configuration not stated): the Potency result was “inactive”.
